Only some compounds are listed: those with a hit (about 12% of all), similar ones and a draw of the others.
Sfp inh – blocks B. subtilis Sfp PPTase activity; Q9F4F7; Biochemical Sfp PPTase activity, qHTS; Potency, µM, hits mostly inhibitors; 310,000 compounds, 3.5% hits; AID 1490;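 also: the enzyme is Sfp with the accession as filed and its product quenches rhodamine fluorescence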
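Step 1, compound plus 15 nM Sfp-PPTase, 15 min, room temperature. Step 2, add rhodamine-CoA (5 uM) and BHQ-2-YbbR (12.5 uM). Step 3, read 525/598 nm fluorescence at 0 and 30 min.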
JMJD2A Tudor – inhibitors of human JMJD2A Tudor domain; Potency, µM (top dose mostly 114 µM), actives largely listed as inhibitors; AlphaScreen JMJD2A-Tudor / H3K4me3 peptide binding; AID 504339; 390,000 compounds, 4.4% hits; O75164; also: nearly all actives have a fitted effect of over 50% in size
G9a inh – G9a (human) methyltransferase inhibition; Q96KQ7; AID 504332; G9a H3K9 monomethylation, AlphaScreen, 2 h; Potency, µM (highest dose often 102 µM), actives largely listed as inhibitors; 350,000 compounds, 8.8% hits; also: nearly all actives have a fitted effect of over 75% in size
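Enzyme 20 nM + cpd, 15 min RT; add b-H3K9 pep 500 nM / SAM 20 uM; 2 h RT; anti-H3K9me1 Ab 0.5 ug/mL + SA donor / anti-rabbit acceptor beads 20 ug/mL each, 10 min; AlphaScreen read.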
BAZ2B block – blocks human BAZ2B; AlphaScreen BAZ2B-H3K14Ac peptide displacement; Potency, µM (doses to about 114 µM), actives largely listed as inhibitors; 360,000 compounds, 4.4% hits; also: nearly all actives have a fitted effect of over 60% in size
Target sequence (Q9UIF8 whole entry, looked up): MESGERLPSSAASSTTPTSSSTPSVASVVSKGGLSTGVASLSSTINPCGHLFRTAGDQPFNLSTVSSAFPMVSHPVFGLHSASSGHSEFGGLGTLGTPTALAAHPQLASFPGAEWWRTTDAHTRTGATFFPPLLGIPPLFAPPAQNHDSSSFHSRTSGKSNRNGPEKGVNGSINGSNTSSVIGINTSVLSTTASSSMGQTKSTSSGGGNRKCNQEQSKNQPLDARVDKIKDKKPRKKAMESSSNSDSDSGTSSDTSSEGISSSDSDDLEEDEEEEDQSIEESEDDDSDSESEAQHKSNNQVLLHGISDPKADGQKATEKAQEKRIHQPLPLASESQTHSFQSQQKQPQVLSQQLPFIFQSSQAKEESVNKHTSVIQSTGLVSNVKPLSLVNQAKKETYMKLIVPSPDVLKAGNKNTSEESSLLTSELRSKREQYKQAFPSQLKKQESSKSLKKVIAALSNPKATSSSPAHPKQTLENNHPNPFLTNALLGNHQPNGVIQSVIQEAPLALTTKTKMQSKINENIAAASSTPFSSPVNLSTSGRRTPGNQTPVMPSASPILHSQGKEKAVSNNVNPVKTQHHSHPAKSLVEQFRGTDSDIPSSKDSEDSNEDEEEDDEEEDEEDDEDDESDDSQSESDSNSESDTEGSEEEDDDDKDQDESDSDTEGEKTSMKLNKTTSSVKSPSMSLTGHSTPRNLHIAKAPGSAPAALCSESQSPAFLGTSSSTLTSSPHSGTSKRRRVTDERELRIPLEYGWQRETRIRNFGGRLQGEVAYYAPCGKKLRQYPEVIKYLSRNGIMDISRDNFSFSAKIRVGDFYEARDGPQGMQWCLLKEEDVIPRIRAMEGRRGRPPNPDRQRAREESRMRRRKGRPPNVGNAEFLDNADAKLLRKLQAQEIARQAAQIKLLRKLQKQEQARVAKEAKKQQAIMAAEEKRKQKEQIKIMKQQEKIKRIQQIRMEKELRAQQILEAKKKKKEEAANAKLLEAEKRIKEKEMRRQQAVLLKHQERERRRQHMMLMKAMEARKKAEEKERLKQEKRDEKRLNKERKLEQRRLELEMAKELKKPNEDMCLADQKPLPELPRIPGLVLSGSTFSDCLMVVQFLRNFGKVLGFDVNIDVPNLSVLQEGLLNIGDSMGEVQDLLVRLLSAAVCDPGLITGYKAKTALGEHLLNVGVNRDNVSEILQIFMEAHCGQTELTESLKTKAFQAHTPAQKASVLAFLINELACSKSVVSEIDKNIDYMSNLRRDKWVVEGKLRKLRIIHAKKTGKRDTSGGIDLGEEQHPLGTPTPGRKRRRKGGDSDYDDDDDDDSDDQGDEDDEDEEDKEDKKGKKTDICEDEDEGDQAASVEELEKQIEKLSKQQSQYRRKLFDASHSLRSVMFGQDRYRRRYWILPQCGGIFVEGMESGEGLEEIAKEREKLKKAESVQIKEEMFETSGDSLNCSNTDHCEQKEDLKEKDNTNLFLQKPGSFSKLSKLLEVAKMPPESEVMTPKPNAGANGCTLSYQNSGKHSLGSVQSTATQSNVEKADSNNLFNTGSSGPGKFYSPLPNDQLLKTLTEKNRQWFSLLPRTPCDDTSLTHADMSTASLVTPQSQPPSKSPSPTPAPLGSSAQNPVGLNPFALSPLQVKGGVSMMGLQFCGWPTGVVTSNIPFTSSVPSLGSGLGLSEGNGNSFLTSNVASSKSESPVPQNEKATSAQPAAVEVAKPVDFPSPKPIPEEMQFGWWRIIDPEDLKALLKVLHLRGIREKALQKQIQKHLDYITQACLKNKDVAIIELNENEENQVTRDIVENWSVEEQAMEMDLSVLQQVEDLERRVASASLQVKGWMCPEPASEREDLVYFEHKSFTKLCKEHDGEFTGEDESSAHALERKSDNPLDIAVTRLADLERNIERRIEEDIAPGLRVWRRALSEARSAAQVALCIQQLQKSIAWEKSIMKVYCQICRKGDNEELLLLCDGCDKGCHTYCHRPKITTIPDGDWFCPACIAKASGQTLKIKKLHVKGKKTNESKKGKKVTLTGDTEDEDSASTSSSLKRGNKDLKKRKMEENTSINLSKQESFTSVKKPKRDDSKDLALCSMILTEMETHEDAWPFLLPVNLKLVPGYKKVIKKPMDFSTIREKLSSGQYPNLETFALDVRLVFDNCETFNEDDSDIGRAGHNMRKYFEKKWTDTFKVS
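Complex of BAZ2B and biotin-H3K14Ac (50 nM apiece) forms over 30 min at RT, then faces library compounds up to 110 uM for another 30 min; AlphaScreen beads added, 20 min dark incubation, luminescence read.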
PLK1 PBD block – blocks phosphopeptide binding to human PLK1 polo-box domain | P53350 | Plk1 PBD binding of FITC phosphopeptide, fluorescence polarization | Potency, µM, hits mostly inhibitors | 360,000 compounds, 2.8% hits | AID 720504; also: series mostly up to about 57 µM; nearly all actives have a fitted effect of over 65% in size
HP1b chromo inh – inhibitors of HP1-beta chromodomain binding to methylated histone tails; P83916; AlphaScreen HP1-beta / biotin-H3K9me3 peptide binding; Potency, µM (titrated, usually from 114 µM), hits mostly inhibitors; 390,000 compounds, 0.56% hits; also: nearly all actives have a fitted effect of over 70% in size
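Compound inhibition of the preformed complex between 50 nM HP1-beta and 50 nM biotinylated H3K9me3 peptide was read by AlphaScreen. Buffer was PBS pH 7.4 with 0.01% Tween-20. Incubations ran 30 min at room temperature, with 10 ug/mL donor/acceptor beads.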
Hits are given with their value; 0 = inactive; ? = inconclusive; - = no result shown; ! = not active in a repeat; [ ] = another dose, or the depositor's remark. Calls follow the shape of the dose curve; as a rule, active = well fitted curve in the direction sought with a large enough effect; inconclusive = small, poorly fitted or top-dose-only effect, or another doubt; inactive = no such curve, though single readings can be large; an effect the other way counts as inactive or inconclusive.

SMILES | Sfp inh | JMJD2A Tudor | G9a inh | BAZ2B block | PLK1 PBD block | HP1b chromo inh
COc1cc2c(cc1OC)[C@H](C)N(C(=O)NCc1ccccc1)CC2 | 0 | 0 | 0 | 0 | 0 | 0
Cc1cc[n+](-c2[nH]c(=O)sc2/C=N/N=C(\[O-])c2ccccc2)cc1 | ? | ? | 0 | 50µM | 0 | 0
CCNC(=S)/N=C(/Nc1ccc(OC)cc1)Nc1nc(C)cc(C)n1 | 3.2µM | 0 | 0 | 0 | 0 | 0
COc1ccc(S(=O)(=O)Nc2ccc3c(c2)C(=O)N([C@@H](C)CO)C[C@@H](C)[C@H](CN(C)S(=O)(=O)c2ccc(F)cc2)OCCCC[C@H](C)O3)cc1 | - | - | - | - | 0 | -
COc1ccc(Br)cc1CNC(=O)CN1C(=O)C(c2ccccc2)Oc2cccnc21 (stereo not given) | 0 | 0 | 0 | 50.1µM | 0 | 0
CCN(CC)CCCNC(=O)CN1N=C(c2ccccc2)CCC1=O | - | 0 | ? | 0 | - | 0
COc1ccc(C2NC(Cc3ccccc3)(C(=O)O)C3C(=O)N(c4ccccc4OC)C(=O)C23)cc1 (stereo not given) | 0 | 0 | 50µM | 0 | 0 | 0
COc1ccc(C2C=C(c3ccccc3)Nc3nc(NC(=O)c4ccc(C)cc4)nn32)cc1 (stereo not given) | - | 0 | 0 | 0 | - | 0
CCCN1CCc2nc(N3CCN(c4ncccn4)CC3)ncc2C1 | - | 89µM | 32µM | 50µM | - | 0
Cc1ccc(C(=O)Nc2nnc(S(=O)(=O)N3c4ccccc4CC3C)s2)cc1 (stereo not given) | - | 0 | 0 | 0 | - | 0
C=CCS/C(N)=N\N=C\c1cc(Br)cc([N+](=O)[O-])c1O | 0 | 0 | 50.1µM | ? | 0 | 0
Cc1ccc(CNC(=O)CCS(=O)(=O)c2ccc(Br)cc2)cc1 | 0 | 17.8µM | 8.91µM | ? | 16.8µM | 7.08µM
COc1ccc(S(=O)(=O)Nc2c(C(=O)O)[nH]c3ccccc23)c(OC)c1 | 0 | ? | 40µM | ? | 0 | 0
N[C@@H](Cc1ccccc1)C(=O)O | 0 | - | 0[12.7 µM] | - | - | -
COc1ccc2nc(SCC(=O)NCc3ccc(OC)c(OC)c3)[nH]c2c1 | 0 | 89.1µM | 0 | 0 | ? | 0
CCN(CC)S(=O)(=O)c1ccc2c(c1)nc(CN(C)C(=O)Nc1ccc(C)c(F)c1)n2C | - | 0 | 0[12.7 µM] | 0 | - | 0
Cc1ccc(Cn2ncc3c(NN)ncnc32)cc1 | 0 | ? | ? | 50µM | 0 | 0
COc1ccc(NS(=O)(=O)c2cccc(-c3n[nH]c(=S)n3Cc3ccccc3)c2)cc1 | 0 | 0 | 7.1µM | ? | 0 | 0
COc1cc(OC)c(-c2nn3c(-c4n[nH]c5c4CCC5)nnc3s2)cc1OC | - | 0 | - | - | - | 0
O=C1c2ccccc2[C@@H]2C[C@@H](O)[C@H](Nc3ccccc3-c3ccccc3)CCN12 | - | 0 | - | - | 0 | 0
O=C(CCN1CCCC1)c1cccs1 | 0 | 0 | 25µM | 0 | 11µM | 0
COc1cc(-c2ccc3ncnc(N(C)Cc4csc(C)n4)c3c2)cc(OC)c1OC | - | 0 | - | - | - | -
O=C(N/N=C/c1cccc([N+](=O)[O-])c1O)c1cccs1 | 0 | 50.1µM | 50.1µM | 22.4µM | 0 | 0
CCCNc1ncnc2[nH]ncc12 | - | 0 | - | - | 0 | 0
Cc1ccccc1CNCCSc1nnnn1C | - | 0 | 0 | 0 | - | 0
COc1cccc(C(=O)NNS(=O)(=O)c2ccc(C)cc2)c1 | 0 | 0 | 0 | 0 | 0 | 0
COc1ccc(C2/C(=C(/O)c3ccccc3)C(=O)C(=O)N2CCO)cc1 (stereo not given) | 0 | 0 | 45µM | 0 | 0 | 0
COc1cc(C(NC(C)=O)NC(C)=O)ccc1OCc1ccccc1 | 0 | 0 | 0 | 0 | 0 | 0
Clc1cccc(-c2nnc3sc(-c4ccc5c(c4)OCO5)nn23)c1 | 32µM | - | 10µM | 0 | - | -
